Measurements from the supplement of paper PMC13380429.

Test system: Vero E6 infected with SARS-CoV-2
Assay: inhibition of SARS-CoV-2 cytopathic effect; higher = more antiviral protection, active = above 15
Conditions: 48 h

Measured: inhibition of SARS-CoV-2 cytopathic effect

COc1ccc(-c2cc(=O)c3c(O)cc(O[C@@H]4O[C@H](CO[C@@H]5O[C@@H](C)[C@H](O)[C@@H](O)[C@H]5O)[C@@H](O)[C@H](O)[C@H]4O)cc3o2)cc1O [diosmin]
inactive: 1 nM 3.94% | 8.33 nM -0.11% | 100 nM -2.26% | 833.33 nM 4.64% | 10000 nM -2.85%

CCC[C@H](N[C@@H](C)C(=O)N1[C@H](C(=O)O)C[C@@H]2CCCC[C@@H]21)C(=O)O [perindoprilat]
inactive: 1 nM 4.13% | 8.33 nM -0.1% | 100 nM 3.43% | 833.33 nM 0.42% | 10000 nM -3.18%

CCOc1nc2c(N)ncnc2n1CC
inactive: 1 nM -1.28% | 8.33 nM 2.22% | 100 nM -1.47% | 833.33 nM 1.94% | 10000 nM -1.72%

CC1(C)O[C@@H]2C[C@H]3[C@@H]4CCC5=CC(=O)C=C[C@]5(C)[C@@]4(F)[C@@H](O)C[C@]3(C)[C@]2(C(=O)CO)O1
inactive: 1 nM 0.1% | 8.33 nM -0.04% | 100 nM 1.38% | 833.33 nM 1.4% | 10000 nM -0.1%

C/C=C/C=C/C(=O)O [sorbic-acid]
inactive: 1 nM 1.14% | 8.33 nM 2.26% | 100 nM -1.43% | 833.33 nM 2.41% | 10000 nM 2.55%

COc1cc2nc(N3CCN(C(=O)c4ccco4)CC3)nc(N)c2cc1OC [prazosin]
inactive: 1 nM 0.79% | 8.33 nM -8.02% | 100 nM -0.93% | 833.33 nM -1.57% | 10000 nM 1.13%

COc1ccc(NC(=O)c2ccc(C(=N)N(C)C)cc2)c(C(=O)Nc2ccc(Cl)cn2)c1 [betrixaban]
inactive: 1 nM -1.01% | 8.33 nM 0.96% | 100 nM -0.6% | 833.33 nM 1.17% | 10000 nM -3.48%

OCCN1CCN(CCCN2c3ccccc3C=Cc3ccccc32)CC1 [opipramol]
inactive: 1 nM 2.92% | 8.33 nM 1.37% | 100 nM 1.62% | 833.33 nM -1.41% | 10000 nM -3.08%

C[C@H](Cc1ccc(O)c(O)c1)[C@@H](C)Cc1ccc(O)c(O)c1 [masoprocol]
inactive: 1 nM -3.87% | 8.33 nM 1.69% | 100 nM 2.75% | 833.33 nM -1.7% | 10000 nM 12%

Cc1ccc(S(=O)(=O)Nc2ccc3c(c2)c(C(=O)C(F)(F)F)cn3CC(=O)N[C@@H](CC(C)C)C(=O)O)cc1
inactive: 1 nM 0.38% | 8.33 nM -1.93% | 100 nM -1.37% | 833.33 nM 0.8% | 10000 nM 3.55%

COC(=O)C1=CCCN(C)C1 [arecoline]
inactive: 1 nM 1.27% | 8.33 nM 1.95% | 100 nM -1.54% | 833.33 nM -1.35% | 10000 nM 1.15%

CC[C@H](C)[C@H](N)C1=N[C@H](C(=O)N[C@@H](CC(C)C)C(=O)N[C@H](CCC(=O)[O-])C(=O)N[C@H](C(=O)N[C@H]2CCCCNC(=O)[C@H](CC(N)=O)NC(=O)[C@@H](CC(=O)[O-])NC(=O)[C@H](Cc3cnc[nH]3)NC(=O)[C@@H](Cc3ccccc3)NC(=O)[C@H]([C@@H](C)CC)NC(=O)[C@@H](CCCN)NC2=O)[C@@H](C)CC)CS1.[Zn+2] [bacitracin-zinc]
inactive: 1 nM 1.46% | 8.33 nM 1.2% | 100 nM 2.85% | 833.33 nM -0.14% | 10000 nM 0.15%

CCCCCCCCCCCCCCCCCC(=O)OC[C@@H](O)[C@H]1OC[C@H](O)[C@H]1O [sorbitan-monostearate]
inactive: 1 nM 0.02% | 8.33 nM -1.4% | 100 nM 1.63% | 833.33 nM 2.62% | 10000 nM -0.38%

Cc1cnc(Nc2ccc(OCCN3CCCC3)cc2)nc1Nc1cccc(S(=O)(=O)NC(C)(C)C)c1 [fedratinib]
inactive: 1 nM -3.17% | 8.33 nM 1.42% | 100 nM -0.42% | 833.33 nM -3.59% | 10000 nM -18.4%

Cc1c(-c2ccnn2C)cc(C(=O)NCc2ccc(S(C)(=O)=O)cn2)c(=O)n1-c1cccc(C(F)(F)F)c1
inactive: 1 nM -2.24% | 8.33 nM -0.81% | 100 nM -0.79% | 833.33 nM -2.96% | 10000 nM -0.81%

CCCCn1c(-c2ccccc2)nc(-c2ccccc2)c1CN(Cc1ccc2c(c1)OCO2)Cc1ccc2c(c1)OCO2
inactive: 1 nM 0% | 8.33 nM 1.63% | 100 nM -0.2% | 833.33 nM 0.71% | 10000 nM 5.96%

C[N+](C)(C)CC(O)CC(=O)[O-] (stereo not given) [carnitine-(D/L)]
inactive: 1 nM -1.88% | 8.33 nM -0.98% | 100 nM 0.43% | 833.33 nM 3.52% | 10000 nM 5.12%

O=C1OC(c2ccc(O)cc2)(c2ccc(O)cc2)c2ccccc21 [phenolphthalein]
inactive: 1 nM -1.78% | 8.33 nM 2.66% | 100 nM -1.09% | 833.33 nM -0.27% | 10000 nM 0.56%

CCCCCCCCCCCCCCCCCCCCCCCCCCCCO [1-octacosanol]
inactive: 1 nM 1.47% | 8.33 nM 3.47% | 100 nM 4.36% | 833.33 nM -0.37% | 10000 nM 1.08%

CC/C=C(\C(=O)N[C@@H]1C(=O)N2C(C(=O)OCOC(=O)C(C)(C)C)=C(COC(N)=O)CS[C@H]12)c1csc(N)n1 [cefcapene-pivoxil]
inactive: 1 nM -0.85% | 8.33 nM -2.87% | 100 nM -0.76% | 833.33 nM 1.69% | 10000 nM -0.26%

O=c1cc(N2CCOCC2)oc2c(-c3ccccc3)cccc12
inactive: 1 nM -0.31% | 8.33 nM 1.39% | 100 nM 0.59% | 833.33 nM -1.92% | 10000 nM -5.7%

NC(=O)c1ccc2[nH]ccc2c1
inactive: 1 nM -2.02% | 8.33 nM 0.22% | 100 nM 0.99% | 833.33 nM 0.03% | 10000 nM 3.72%

c1cc2c(cc1[C@H]1OC[C@H]3[C@@H]1CO[C@@H]3c1ccc3c(c1)OCO3)OCO2 [sesamin]
inactive: 1 nM -1.62% | 8.33 nM -0.09% | 100 nM -0.37% | 833.33 nM 0.48% | 10000 nM -1.08%

C[C@@H]1c2ccccc2CN1CC1=NCCN1 (racemic)
inactive: 1 nM -1.04% | 8.33 nM -0.79% | 100 nM -0.96% | 833.33 nM 1.02% | 10000 nM -0.71%

CN[C@@H]1[C@H](O)[C@H](NC)[C@H]2O[C@@]3(O)C(=O)C[C@@H](C)O[C@H]3O[C@@H]2[C@H]1O [spectinomycin]
inactive: 1 nM 1.83% | 8.33 nM 2% | 100 nM 1.36% | 833.33 nM 4.54% | 10000 nM 3.59%

Cc1cc(-c2ncc(CC(=O)Nc3ccc(-c4cnccn4)cn3)cc2C)ccn1
inactive: 1 nM -0.34% | 8.33 nM -0.01% | 100 nM -1.16% | 833.33 nM 1.44% | 10000 nM 2.89%

COc1ccc(-c2coc3cc(O)ccc3c2=O)cc1 [formononetin]
inactive: 1 nM 0.45% | 8.33 nM 1.81% | 100 nM 1.27% | 833.33 nM -2.13% | 10000 nM -0.02%

Cc1cccc(C)c1NC1=NCCCS1 [xylazine]
inactive: 1 nM 1.43% | 8.33 nM 1.2% | 100 nM 1.06% | 833.33 nM -1.24% | 10000 nM -0.19%

CCOC(=O)c1cc(C#N)c(N2CCC(C(=O)NS(=O)(=O)Cc3ccccc3)CC2)nc1C
inactive: 1 nM 3.08% | 8.33 nM 2.38% | 100 nM 0.44% | 833.33 nM 1.19% | 10000 nM -2.86%

Oc1ccc(Nc2nc(-c3ccc(Cl)cc3)cs2)cc1
inactive: 1 nM 0.33% | 8.33 nM 0.67% | 100 nM 2.65% | 833.33 nM 1.03% | 10000 nM 3.81%

CCOC(=O)[C@H](CCc1ccccc1)N[C@@H](C)C(=O)N1CCC[C@H]1C(=O)O [enalapril]
inactive: 1 nM -1.51% | 8.33 nM -1.35% | 100 nM -0.07% | 833.33 nM 2.42% | 10000 nM 0.52%

C[C@@H](CN1CC(=O)NC(=O)C1)N1CC(=O)NC(=O)C1 [dexrazoxane]
inactive: 1 nM 1.89% | 8.33 nM 2.78% | 100 nM 2.19% | 833.33 nM 3.16% | 10000 nM -1.81%

CC(COc1ccccc1)N(CCCl)Cc1ccccc1 (stereo not given) [phenoxybenzamine]
inactive: 1 nM 2.45% | 8.33 nM 2.51% | 100 nM 1.57% | 833.33 nM 0.91% | 10000 nM -0.17%

CC(C)n1nc(-c2ccc3oc(N)nc3c2)c2c(N)ncnc21
inactive: 1 nM 1.94% | 8.33 nM 2.32% | 100 nM 1.66% | 833.33 nM -3.23% | 10000 nM -4.59%

CN1CCN(c2ncc(-c3cc(Cl)cc(Cl)c3Cl)c(N)n2)CC1 [sipatrigine]
inactive: 1 nM -3.16% | 8.33 nM -4.99% | 100 nM -2.74% | 833.33 nM -3.24% | 10000 nM 2.7%

CC[C@H](CC#N)OC(=O)N[C@@H](C)c1cccc(NC(=O)Nc2ccc(-c3cnco3)c(OC)c2)c1
inactive: 1 nM 0.48% | 8.33 nM 4.56% | 100 nM 0.06% | 833.33 nM 10.2% | 10000 nM 13.2%

Cn1ccc2cc(NC(=O)Nc3cccnc3)ccc21
inactive: 1 nM -1.98% | 8.33 nM -2.46% | 100 nM 0.51% | 833.33 nM -1.88% | 10000 nM 1.94%

NS(=O)(=O)c1cc2c(cc1Cl)N=C(CSCc1ccccc1)NS2(=O)=O [benzthiazide]
inactive: 1 nM 3.18% | 8.33 nM 0.15% | 100 nM 0.52% | 833.33 nM 2.56% | 10000 nM -0.2%
